# Assay results reported in PubChem BioAssay AID624417 (National Center for Advancing Translational Sciences (NCATS), 2012).
# In all, about 410,000 compounds went through this assay and about 6,400 (1.6%) were called active. Inconclusive results (about 20%) are left out. Calls follow the shape of the dose curve; as a rule, active = well fitted inhibition curve with a large enough effect; inconclusive = small, poorly fitted or top-dose-only effect; inactive = no such curve, though single readings can be large or run the other way. The sample as a whole holds a higher share of actives than the screen did.
# Target: Glucagon-like peptide 1 receptor (Homo sapiens) (UniProt P43220)
# Assay: qHTS of GLP-1 Receptor Inverse Agonists (Inhibition Mode); also: nearly all actives have a fitted effect of over 55% in size
# Settings: HEK293 GLP-1R CRE-luciferase, luminescence, 24 h, GLP-1R form is constitutively active; series mostly up to 38.3 µM; activity change, negative = inhibition: at the top concentration
# In short: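 Assay principle: reduced luminescence from a cAMP-responsive reporter in HEK293 cells co-expressing a constitutively active GLP-1R. Conditions: 24 hr compound incubation, 37 deg C, 5% CO2.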
# % is scaled to controls: 0 for no effect and ±100 for the full control effect; potency is read from the fitted curve at half-maximal effect.
# Glucagon-like peptide 1 receptor (Homo sapiens), sequence (P43220 whole entry, looked up): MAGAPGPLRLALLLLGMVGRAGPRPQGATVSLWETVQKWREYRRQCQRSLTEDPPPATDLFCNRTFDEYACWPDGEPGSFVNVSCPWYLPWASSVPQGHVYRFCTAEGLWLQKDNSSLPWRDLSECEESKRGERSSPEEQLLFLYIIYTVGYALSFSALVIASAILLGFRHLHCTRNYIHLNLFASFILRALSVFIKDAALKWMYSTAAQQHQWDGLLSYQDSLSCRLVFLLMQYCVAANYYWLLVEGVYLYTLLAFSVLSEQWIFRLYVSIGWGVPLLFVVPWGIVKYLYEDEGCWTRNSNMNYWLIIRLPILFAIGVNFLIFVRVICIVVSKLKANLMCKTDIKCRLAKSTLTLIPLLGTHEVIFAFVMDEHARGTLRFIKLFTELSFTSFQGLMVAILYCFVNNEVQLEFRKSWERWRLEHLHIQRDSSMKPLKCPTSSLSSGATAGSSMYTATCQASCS
Compound,Potency,"activity change, negative = inhibition"
COc1ccc([C@H]2C[C@@H](n3cc(COC(=O)c4ccccc4)nn3)[C@H](O)CN2C(=O)c2cccs2)cc1,,-28.9% (inactive)
COC(=O)c1ccc(Oc2nc(Nc3ccc(F)cc3)nc(N3CCCC3)n2)cc1,,2.41% (inactive)
Cc1cccc(C)c1N1CCN(S(=O)(=O)N2CCOCC2)CC1,,-4.05% (inactive)
OC[C@@H]1CN(Cc2ccncc2)C[C@H](n2cnc3c(N4CCN(c5ccccc5)CC4)ncnc32)O1,,-29.5% (inactive)
CCOc1cc(/C=N/NC(=O)c2c(C)nc3ccc(Cl)cn23)ccc1O,,1.83% (inactive)
CS(=O)(=O)c1cccc(-c2ccc3nncn3c2)c1,inactive,
CCc1ccccc1NC(=O)/C(=C/c1ccccc1)c1ccccc1,11.2 µM (active),
CC(=O)N1C[C@@H](CO)[C@@H](N(C)C(=O)c2ccco2)C[C@H]1c1ccccc1,,17.5% (inactive)
c1ccc(Nc2nc(N3CCOCC3)c3ccccc3n2)cc1,10 µM (active),
O=C(c1ccc(CS(=O)Cc2ccccc2Cl)o1)N1CCN(c2ccccc2)CC1 (stereo not given),,-1.8% (inactive)
CC1(C(=O)NS(=O)(=O)c2ccc(C#N)cc2)CCN1C(=O)c1ccc(C2CCCCC2)cc1 (stereo not given),,7.23% (inactive)
CCN(CC)CCNC(=O)c1ccc(NC(=O)c2c(F)cccc2Cl)cc1,,-15.9% (inactive)
CSc1nsc(SC)c1NC(=O)OC1CCCCC1,7.08 µM (active),
CC(=O)Nc1ccc(CNc2nc(NCCN(C)C)nc3cc(-c4ccccc4)sc23)cc1,,-27.5% (inactive)
Oc1ccc(-c2nc3ccc(Cl)cn3c2Nc2ccc3c(c2)OCO3)cc1,,5.13% (inactive)
CC1(C(=O)Nc2cccnc2)Cc2c(-c3ccccc3)ccnc2O1 (stereo not given),,1.75% (inactive)
N#CCSc1nc2ccc(N3CCOCC3)cc2c(=O)n1CCc1ccccc1,,2.45% (inactive)
CC(=O)N1CCN(Cc2cc(=O)oc3cc(C)ccc23)CC1,,8.45% (inactive)
O=C(NCCO)c1cccc(-c2cccc3nccn23)c1,,46.5% (inactive)
O=C1OCCN1C(=O)[C@H]1[C@H](c2ccc(Cl)cc2)C(c2cccc(Cl)c2)=NN1c1ccc(Br)cc1,7.94 µM (active),
O=C(Nc1nnc(-c2ccccc2F)s1)c1ccccc1F,,42.3% (inactive)
C[C@@H]1Cn2cnc(C(=O)Nc3ccc(CNC(=O)OC(C)(C)C)cc3)c2C(=O)N1,,10.1% (inactive)

Compound,Potency,"activity change, negative = inhibition"
CC(C)N(C(=O)[C@H]1C[C@H](CC(=O)NC(C)(C)C)C(=O)N2CCc3c([nH]c4ccc(Cl)cc34)[C@]12C)C(C)C,11.2 µM (active),
COC(=O)c1sccc1S(=O)(=O)N(CC(=O)Nc1ccc(C)c(F)c1)c1ccc(C)c(C)c1,8.91 µM (active),
Cc1cc(Cl)ccc1OCCCC(=O)Nc1cccc(-n2cnnn2)c1,10 µM (active),
CCOc1ccc(/C=N/NC(N)=S)cc1,,-13.1% (inactive)
COc1ccc(CN2C(=O)C(CC(=O)NCc3cccc4ccccc34)CC(C(=O)N3CCOCC3)=C2C)cc1 (stereo not given),,0.691% (inactive)
Cc1nnc(SC(C)C(=O)c2c[nH]c3ccccc23)n1C1CC1 (stereo not given),,20.7% (inactive)
O=C(Nc1ccc(Br)cc1)c1ccc(Br)c(S(=O)(=O)NCc2ccccc2)c1,10 µM (active),
Cc1nc2ccccc2c(=O)n1NC(=O)c1ccccc1,inactive,
Clc1ccc(-c2cccc3nccn23)cc1,,13% (inactive)
CN(C)S(=O)(=O)N1CCC(Oc2cccc(C(=O)NCCCC3CCCC3)c2)CC1,10 µM (active),
O=C(Nc1sc2c(c1C(=O)O)CCC2)c1ccccc1F,,-23.1% (inactive)
CC(C)(C)OC(=O)Nc1ccc([C@@H](NC(=O)OC(C)(C)C)C(=O)OC(C)(C)C)cc1,,-4.14% (inactive)
COc1ccc(NC(=S)N2CCC(NC(=O)c3cccc(F)c3)CC2)cc1,,10.9% (inactive)
CCOC(=O)N1C(=O)C[C@](Sc2ccc(C)cc2)(C(=O)OC)[C@H]1c1ccccc1,,5.79% (inactive)
CC(C)N1C(=O)c2ccccc2NC(=O)C1C(=O)NCc1cccs1 (stereo not given),,13.4% (inactive)
Cc1cc2oc(C(=O)N(Cc3ccc(Cl)cc3)Cc3ccco3)c(C)c2cc1Cl,,6.07% (inactive)
CC1(C(=O)Nc2ccccc2Br)CCN1C(=O)CC1CC1 (stereo not given),,8.34% (inactive)
CN(Cc1ccccc1)C(=O)[C@@H]1CCCN1C(=O)[C@@H]1CCCN1C(=O)c1c(F)cccc1F,,11.3% (inactive)
CC1(C2CC2)NC(=O)N(CC(=O)N2CCN(c3ccccc3F)CC2)C1=O (stereo not given),,3.81% (inactive)
O=C1OCCC1=COCCCCOC=C1CCOC1=O,,10.1% (inactive)
CCN1C[C@@H]2[C@@H]3C(=O)N(Cc4ccccc4)C(=O)[C@@H]3[C@](C)(C1=O)N2C(=O)c1ccc(C(C)(C)C)cc1,,1.29% (inactive)
CC(C)C1CC2=C(C(=O)OC(C)(C)O2)C(c2ccc(F)cc2)O1 (stereo not given),,-19.2% (inactive)

Compound,Potency,"activity change, negative = inhibition"
Cc1ccccc1S(=O)(=O)N1[C@@H](c2cccc(Cl)c2)C(C(=O)OC(C)(C)C)=CC[C@H]1c1ccc(Cl)cc1,,26% (inactive)
COC(=O)c1ccc2nc(-c3ccc(Cl)cc3)c(Cc3cccc(F)c3)n2c1,,3% (inactive)
CC(NC(=O)CN1CCN(Cc2ccc(Cl)cc2)C1=O)c1ccc2c(c1)OCCO2 (stereo not given),,-23.5% (inactive)
CSC(=S)N/N=C/c1c[nH]c2ccccc12,3.16 µM (active),
O=C(Nc1nnc(-c2ccc(F)cc2)s1)c1c(F)cccc1Cl,,-21.4% (inactive)
CCN(CCN(C)C)C(=O)c1ccc2nc(C)c(N(C)C(=O)CCc3ccccc3)n2c1,,12.2% (inactive)
OC(COc1ccc(F)cc1Cl)CN1CCc2ccccc2C1 (stereo not given),10 µM (active),
Cc1ccccc1NC(=O)CSc1nc2ccc(Nc3nc(N4CCOCC4)nc(N4CCOCC4)n3)cc2s1,,-16.8% (inactive)
Nc1cc(C(=O)N2CCN(c3ccccc3Cl)CC2)ccc1N1CC2CC(C1)c1cccc(=O)n1C2 (stereo not given),,1.93% (inactive)
CCCOc1cccc(C(=O)NCCCNC(=O)c2cccnc2)c1,,20.7% (inactive)
CCSc1ncc(Cl)c(C(=O)Nc2c(C(=O)c3ccccc3)oc3ccccc23)n1,,7.74% (inactive)
C[C@H](NC(=O)[C@@H]1CCCN1C(=O)[C@@H]1CCCN1C(=O)c1ccccc1)c1ccccc1,,-4.32% (inactive)
CCCCN1CC(N2CCN(Cc3cccc(C)c3)CC2)CS1(=O)=O (stereo not given),,-22.9% (inactive)
COc1ccc(NC(=O)[C@H](NC(=O)[C@@H]2Cc3ccccc3CN2)c2ccccc2)cc1,,-22.4% (inactive)
CCNC(=O)CN(c1ccc(C)cc1)S(=O)(=O)c1ccc(SC)cc1,,-13.4% (inactive)
Cc1ccc(Nc2ccc3cc(S(=O)(=O)N4CCCCC4)ccc3n2)cc1F,2.82 µM (active),
C[C@H](NC(=O)OC(C)(C)C)c1nnc(SCC(=O)Nc2ccc(Br)cc2)o1,,-1.93% (inactive)
O=C(CC[C@H]1O[C@@H](n2ccc(=O)[nH]c2=O)[C@H](O)[C@@H]1O)N[C@H](Cc1ccccc1)C(=O)NCc1ccco1,,12.8% (inactive)
CC(=O)Nc1ccc(NC(=O)CSCc2cnn(-c3ccccc3)c2-n2cccc2)cc1,,0% (inactive)
OC(COc1ccc2c(c1)CCC2)CN1CCN(c2cccc(Cl)c2)CC1 (stereo not given),10 µM (active),
Cc1c(C(=O)NCc2ccc(C#N)cc2)sc(=O)n1Cc1ccc(C(=O)N(C)C)cc1,,10.9% (inactive)
